Assay outcomes deposited in PubChem by several laboratories.
Keap1-Nrf2 PPI: disrupts human Keap1 binding to Nrf2 peptide. Keap1 Kelch-Nrf2 peptide fluorescence polarization, 1536-well. inhibition, % at 9.4 µM. actives 0.15% (n = 340,000); in the data active = inhibition above about 12%;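 also: human Keap1 Kelch domain with fluorescein labeled Nrf2 9mer peptide probe; 0% = neutral control wells and 100% = peptide positive control; higher means more block of Keap1 binding to Nrf2 peptide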
Target sequence (Q14145 whole entry, looked up, the tested form may be a part): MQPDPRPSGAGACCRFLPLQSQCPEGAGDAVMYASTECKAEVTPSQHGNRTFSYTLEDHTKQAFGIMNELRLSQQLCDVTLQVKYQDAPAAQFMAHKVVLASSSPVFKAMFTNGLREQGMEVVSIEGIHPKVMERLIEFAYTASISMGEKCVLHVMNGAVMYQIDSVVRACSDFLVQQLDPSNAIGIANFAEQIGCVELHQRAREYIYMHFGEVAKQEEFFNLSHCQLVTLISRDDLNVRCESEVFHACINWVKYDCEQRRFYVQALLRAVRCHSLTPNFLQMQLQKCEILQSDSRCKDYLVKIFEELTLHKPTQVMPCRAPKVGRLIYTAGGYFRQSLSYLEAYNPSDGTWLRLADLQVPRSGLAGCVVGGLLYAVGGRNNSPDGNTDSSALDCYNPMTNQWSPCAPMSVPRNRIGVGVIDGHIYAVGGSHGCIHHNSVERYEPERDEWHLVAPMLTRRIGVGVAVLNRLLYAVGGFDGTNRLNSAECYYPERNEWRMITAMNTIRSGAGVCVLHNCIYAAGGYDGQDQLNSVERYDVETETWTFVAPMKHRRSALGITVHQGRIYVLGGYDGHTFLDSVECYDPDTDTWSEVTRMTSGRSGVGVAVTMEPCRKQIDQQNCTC
cardiac RTF act: increases calcium sensitivity of human cardiac regulated thin filaments; P19429+P45379; IANBD-labeled TnC RTF fluorescence at EC20 calcium; 0% EC20 calcium, 100% full calcium; activation, % at 7.2 µM; actives 0.24% (n = 340,000);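 active = activation above the mean over all tested compounds plus 3 SD, cut at about 30% in these data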;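 also: rise in fluorescence read as greater calcium sensitivity of cardiac thin filaments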
C-LANA FP: inhibitors of KSHV LANA C-terminal domain DNA binding. MBP-C-LANA/FAM-LBS DNA binding, fluorescence polarization. inhibition, % at 9 µM. actives 0.078% (n = 340,000). AID 504423;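 active = highest replicate inhibition at or above 60% at 9 µM, even if other replicates fall short; inactive = all replicates below 60% inhibition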;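 also: 0% = neutral control wells and 100% = 4 µM acridine orange control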
Cardiac RTF inh: cardiac RTF calcium desensitization; IANBD-labeled cardiac RTF, Ca2+ fluorescence; inhibition, % at 7.15 µM; actives 0.12% (n = 340,000);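 active = inhibition above the mean inhibition of all tested compounds plus 3 SD, cut at about 17% in these data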;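 also: assay run at fixed EC70 calcium of 1.6 mM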
RTF Ca inh conf: cardiac RTF calcium sensitivity inhibition, confirmation. shares compounds with Cardiac RTF inh. reconstituted cardiac thin filaments, calcium sensitivity fluorescence. inhibition, % at 7.15 µM. actives 8% (n = 360). AID 504635; in the data active = inhibition above about 18%
* = called active by the depositor; . = no result shown. A selection: hits, their analogues and other compounds. The true share with any hit is near 0.5%.

SMILES	Keap1-Nrf2 PPI	cardiac RTF act	C-LANA FP	Cardiac RTF inh	RTF Ca inh conf
Cc1nc2c(-c3ccc(F)cc3)cnn2c(N)c1-c1ccccc1	-4.4	-10.8	3.8	20.0*	2.7
CC1CCc2c(nc3nc[nH]n3c2=O)C1 (stereo unspecified)	-1.6	-3.9	2.2	7.9	.
O=C(CSc1nc2ccccc2n1CCc1ccccc1)c1ccc(O)c(O)c1	-3.5	-17.1	14.1	17.8*	10.3
Cn1c(CNC(=O)c2ccco2)nnc1SCC(=O)Nc1ccccc1Cl	-1.7	-6.5	0.7	0.3	.
NS(=O)(=O)c1ccc(CCNC(=O)CNC(=O)c2ccc(Br)o2)cc1	10.0	2.8	2.0	-12.0	.
Cc1ccc(C)c(NC(=O)CN(C)C(=O)CSC(C)C(=O)Nc2cc(C)on2)c1 (stereo unspecified)	-4.1	-5.9	1.9	19.0*	-1.3
COc1ccc(CN(C)CC(=O)Nc2ccc(SC(F)F)cc2)cc1OC	2.5	5.0	-0.8	20.1*	2.9
O=C(OCC(O)C(O)C(O)C(SCc1ccccc1)SCc1ccccc1)c1ccccc1 (stereo unspecified)	-1.4	-4.8	-1.4	5.8	.
CC12CCC(=O)N1C(C(=O)Nc1cc(S(=O)(=O)N3CCCCCC3)ccc1OCC(F)(F)F)CS2 (stereo unspecified)	-5.3	0.8	-0.9	-3.1	.
CC[C@@H](C(=O)[C@@H](C)[C@@H](O)[C@H](C)[C@@H]1O[C@@H]([C@@H](CC)C(=O)O)CC[C@@H]1C)[C@H]1O[C@]2(C=C[C@@H](O)[C@]3(CC[C@@](C)([C@H]4CC[C@](O)(CC)[C@H](C)O4)O3)O2)[C@H](C)C[C@@H]1C	1.7	1.7	-2.1	20.3*	-2.1
O=C1/C(=C/c2cccs2)COc2ccccc21	2.1	-7.1	-2.0	18.1*	-3.0
O=c1oc2cc(O)c(Cl)cc2c2ccccc12	-1.3	4.6	0.2	-5.0	.
O=C(NCCN1C(=O)S/C(=C\c2cccc(Cl)c2Cl)C1=O)C1=COCCO1	-1.1	-6.2	0.3	1.9	.
CCc1ccc(NC(=O)CN(N=Nc2nonc2C)c2nonc2C)cc1	1.3	-0.5	1.0	26.4*	-3.6
NC(=O)CSc1oc(-c2ccco2)nc1S(=O)(=O)c1ccc(F)cc1	2.1	-3.3	1.6	18.0*	-1.7
COc1ccc(CC(=O)O)cc1O	2.4	-4.9	2.1	5.4	.
CCCN(C(=O)CCNC(=O)Cn1cnc2ccccc2c1=O)c1cccc(Cl)c1	-4.8	-3.6	1.2	-1.8	.
CC1CCCCC1NC(=O)COC(=O)c1ccc2c(c1)OCCO2 (stereo unspecified)	0.6	-8.9	-1.9	0.8	.
COCC(C)n1c(SC(C)C(=O)NC2CCCCC2C)nc2ccccc2c1=O (stereo unspecified)	4.7	-1.5	-0.3	-5.0	.
CCOC(=O)C1=C(CSc2nc3c(cc2C#N)CN(C)CC3)OC(N)=C(C#N)C1c1ccc(Cl)cc1 (stereo unspecified)	-5.9	4.6	3.1	-12.7	.
COc1ccccc1NCC(=O)N/N=C/c1c(O)ccc2ccccc12	-0.4	-3.3	3.3	0.3	.
COc1ccc(C2=CC3=C(Br)C(=O)C(C)(OC(=O)c4cccs4)C(=O)C3=CO2)cc1 (stereo unspecified)	-4.3	-18.5	3.6	19.8*	0.3
O=[N+]([O-])c1cc(Cc2ccccc2)cc(C=Nc2ccc(N3CCOCC3)cc2)c1O	-0.4	-12.6	-0.2	21.0*	5.5
C/C(=N\NC(=S)NCc1ccccc1)c1ccc(C)o1	0.5	-4.5	0.3	20.6*	-2.2
c1ccc2c(c1)CNc1ccccc1-2	1.8	-10.7	0.2	-0.5	.
SMILES	Keap1-Nrf2 PPI	cardiac RTF act	C-LANA FP	Cardiac RTF inh	RTF Ca inh conf
Cc1cccc(NS(=O)(=O)c2ccc(C(=O)N3CC(C)OC(C)C3)cc2)c1C (stereo unspecified)	0.3	-1.2	1.4	-0.5	.
COC(=O)Cc1cc(=O)n2c(nc3ccccc32)[nH]1	0.6	3.2	-4.5	0.7	.
C=CCN1C(=O)c2ccc(C(=O)OCC(=O)N3CCN(c4ccccc4)CC3)cc2C1=O	5.9	4.1	0.2	21.1*	-2.6
CC1(C)CC2CC(C)(CN2C(=O)COC(=O)c2ccccc2C(F)(F)F)C1 (stereo unspecified)	0.1	-8.8	0.5	-3.2	.
CCN(CC)CCNC(=O)CCc1c(C)nc2c(c(C)nn2-c2ccc(C)c(C)c2)c1C	-4.3	5.7	0.1	-9.8	.
Cc1ccc(S(=O)(=O)N(C)CC(=O)O/N=C(\N)c2cccc(Br)c2)cc1	-4.1	-4.6	-0.4	4.7	.
Cc1cc(C(=O)OC2CCOC2=O)c2ccccc2n1 (stereo unspecified)	-4.3	5.9	-0.1	19.4*	-3.8
Cc1ccc(S(=O)(=O)N(CC(=O)NCc2ccccc2Cl)C(=O)N2CCN(C)CC2)cc1	-1.6	9.7	-0.7	-6.6	.
Cc1ccc(S(=O)(=O)N(C)c2ccccc2)cc1	1.4	-0.8	0.2	-0.5	.
O=C(NN=Cc1ccccc1O)c1cccc([N+](=O)[O-])c1	2.7	0.2	4.2	-4.0	.
COC(=O)c1ccc(CN(C)S(=O)(=O)c2cccs2)cc1	6.1	-5.3	-0.5	-13.8	.
CCOC(=O)[C@H](CCc1ccccc1)N[C@@H](C)C(=O)N1C(C(=O)O)C[C@@H]2CCC[C@@H]21 (stereo partly specified)	-1.3	1.5	1.1	23.4*	-3.2
COc1ccccc1-n1c(SCC(=O)Nc2ccc(C)cc2)nc(O)cc1=O	-0.3	-0.9	0.6	18.1*	-1.9
O=C1NC(=S)S/C1=C\C=C\c1ccc([N+](=O)[O-])o1	8.7	-11.4	48.1	31.3*	20.4*
O=C(NCCCN1CCN(Cc2ccccc2)CC1)C1CCN(S(=O)(=O)N2CCC3(CC2)OCCO3)CC1	-2.6	-5.8	-1.7	17.6*	2.7
CCCCNC(=O)CSc1nc2ccc(N3CCOCC3)cc2c(=O)n1Cc1ccc(OC)cc1	-5.6	0.9	-1.7	18.9*	-1.2
O=C1CC(=O)N2N=C(c3ccc([N+](=O)[O-])cc3)SC2=N1	-4.9	-0.7	2.1	19.3*	-2.5
Cc1ccc(C)c(S(=O)(=O)Nc2ccc(O)c3ccccc23)c1	4.1	-7.3	-1.8	1.0	.
COc1ccc(S(=O)(=O)n2ccc(-c3ccc(OCCN(C)c4ccccn4)cc3)n2)cc1	-2.1	-2.2	-0.7	17.1*	-1.6
C=C1c2cccc(O)c2C(=O)C2C(=O)[C@]3(O)C(=O)C(C(N)=O)C(=O)[C@@H](N(C)C)[C@@H]3[C@@H](O)[C@H]12 (stereo partly specified)	12.0*	-28.5	126.5*	61.2*	10.7
CCOc1ccc(C2C(C(=O)c3cccs3)=C(O)C(=O)N2Cc2cccnc2)cc1 (stereo unspecified)	-2.4	6.4	0.6	18.8*	0.5
Cc1ccccc1-n1c(=O)cc(N2CCc3ccccc32)[nH]c1=O	0.8	0.6	-1.5	-2.1	.
Cc1cc(F)ccc1S(=O)(=O)N1CCCOC1CNC(=O)C(=O)NC1CCCCC1 (stereo unspecified)	0.4	-6.0	1.3	-0.6	.
CC(Sc1nc2ccccc2c(=O)n1CCCN1CCOCC1)C(=O)N1CCc2ccccc21 (stereo unspecified)	0.2	-2.9	-0.6	2.8	.
O=C1C=CC2=C3c4cc(O)c(O)cc4CC3(O)COC2=C1O (stereo unspecified)	-7.6	-28.6	107.1*	37.0*	33.7*
O=C(NCCCN1CCC(Cc2ccccc2)CC1)C1CCN(S(=O)(=O)N2CCC3(CC2)OCCO3)CC1	0.6	-1.3	-0.1	7.4	.
